# KCNQ2 inh = inhibitors of rat KCNQ2 potassium channel | B-score at 10 µM | O88943 | actives 1.1% (n = 310,000) | CHO-K1 KCNQ2, FluxOR thallium flux, 20 min; hits give low values | AID 2156;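 active = fluorescence ratio B-score at most minus 3 library SDs, with starting brightness B-score within 2 library SDs, cut at about -5.5 in these data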
# KCNQ2 enhance = enhances the rat KCNQ2 potassium channel; CHO-K1 KCNQ2, FluxOR thallium flux fluorescence; hits give high values; B-score at 10 µM; actives 0.54% (n = 310,000); AID 2239;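 active = fluorescence ratio B-score at least 3 SD of library B-scores, with initial fluorescence B-score within 3 of them, cut at about 5.3 in these data; same plate scores as AID 2156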;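 note: B-score of peak minus minimum over baseline fluorescence ratio after K+ and Tl+ stimulus; positive B-score means potentiation of KCNQ2 with more thallium influx and brighter signal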
# Kir21 conf inh = confirmation of mouse Kir2.1 potassium channel inhibitors | actives 41% (n = 2,300) | Tl flux remaining, % of negative control (hits give low values), % at 10 µM | Kir2.1-expressing cells, FluxOR thallium flux fluorescence; hits give low values | shares compounds with KCNQ2 enhance;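 active = Primary-screen hit whose thallium flux fell at least 3 control SD below untreated wells in both duplicates, with normal baseline fluorescence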;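 note: 0% = blank wells without stimulus and 100% = stimulated no-compound controls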
# HEK293 Tl flux = alters thallium flux in parental HEK293 cells, Kir2.1 counter-screen. shares compounds with KCNQ2 enhance. FluxOR thallium flux fluorescence; 0% = unstimulated blank wells. FluxOR signal as % of negative control (100 = no effect), % at 10 µM. actives 19% (n = 2,300);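 active = dye signal at least 3 control SD above or below untreated wells in both duplicates, raw fluorescence within 3, either direction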;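 note: percent is based on the flux ratio of peak minus minimum fluorescence over baseline F0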
# CHO-K1 Tl ctr = alters thallium flux in parental CHO-K1 cells, KCNQ2 counter-screen; shares compounds with KCNQ2 enhance; FluxOR thallium flux fluorescence; zero = vehicle mean+3SD, 100% = vehicle-minus-blank window; activity increase over 3SD of controls, % at 10 µM; actives 43% (n = 1,200);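 active = signal rise of at least 3 SD above the untreated control mean, in both duplicate wells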;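 note: counter screen of KCNQ2 potentiator hits so any rise reflects channel-independent effects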
# KCNQ1 sel pot = selectivity of KCNQ2 potentiators: effect on human KCNQ1. shares compounds with KCNQ2 enhance. activation over 3SD threshold, % at 10 µM. CHO KCNQ1 stable, FluxOR thallium flux fluorescence; beyond 3SD, as % of vehicle-control signal. AID 2283. actives 28% (n = 1,200);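 active = fluorescence ratio rise of at least 3 SD of vehicle wells above their mean, in both replicate wells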;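 note: 0% = vehicle mean plus 3 SD and 100% = vehicle minus unstimulated blank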
# Target sequence (P51787 whole entry, looked up): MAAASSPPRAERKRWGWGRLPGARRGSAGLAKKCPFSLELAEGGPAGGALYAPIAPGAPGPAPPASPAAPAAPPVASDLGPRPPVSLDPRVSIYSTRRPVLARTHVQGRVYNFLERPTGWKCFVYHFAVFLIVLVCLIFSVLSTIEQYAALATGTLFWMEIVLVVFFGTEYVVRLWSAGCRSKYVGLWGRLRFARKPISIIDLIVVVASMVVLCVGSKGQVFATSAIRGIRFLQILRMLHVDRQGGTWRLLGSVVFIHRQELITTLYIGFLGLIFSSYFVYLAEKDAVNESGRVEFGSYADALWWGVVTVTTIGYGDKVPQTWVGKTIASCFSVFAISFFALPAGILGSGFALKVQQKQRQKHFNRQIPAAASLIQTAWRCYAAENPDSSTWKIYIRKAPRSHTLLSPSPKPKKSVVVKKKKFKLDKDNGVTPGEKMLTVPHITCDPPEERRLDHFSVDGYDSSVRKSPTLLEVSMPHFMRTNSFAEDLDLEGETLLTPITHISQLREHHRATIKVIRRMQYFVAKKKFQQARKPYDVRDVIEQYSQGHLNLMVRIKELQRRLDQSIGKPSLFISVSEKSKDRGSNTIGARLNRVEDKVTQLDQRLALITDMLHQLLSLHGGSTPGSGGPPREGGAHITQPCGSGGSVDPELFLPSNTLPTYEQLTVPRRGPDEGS
# KCNQ2 pot confirm = confirmation of rat KCNQ2 potassium channel potentiators; shares compounds with KCNQ2 enhance; CHO-KCNQ2 cells, FluxOR thallium flux fluorescence; potentiation, less the hit threshold, % at 10 µM; actives 68% (n = 1,200);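 active = fluorescence ratio rising 3 SD or more over the vehicle control mean in both replicates, plus primary screen hit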;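 note: peak minus minimum thallium fluorescence divided by baseline after K/Tl stimulus; 0% = vehicle mean plus 3 SD and 100% = vehicle minus unstimulated blank difference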
# Kir2-1 sel = selectivity of KCNQ2 potentiators: effect on mouse Kir2.1. actives 2% (n = 1,200). activity over 3SD threshold, % at 10 µM. HEK293 Kir2.1, FluxOR thallium flux fluorescence. shares compounds with KCNQ2 enhance;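 active = fluorescence ratio rise of at least 3 SD above the vehicle-control mean, seen in both replicates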;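 note: 0% = vehicle mean plus 3 SD and 100% = vehicle minus no-stimulus blank window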
# KCNQ2 W236L pot = KCNQ2 potentiators acting on retigabine-insensitive rat KCNQ2 W236L mutant | actives 10% (n = 940) | CHO KCNQ2-W236L, automated patch clamp current | AID 2558 | shares compounds with KCNQ2 enhance | current increase over 3SD of negative controls (%), hits give high values, % at 25 µM;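 active = current increase at least 3 SD of the untreated controls above them in both duplicate recordings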
# The depositor's hits bear a star; i = inactive; . = not tested or not shown. Shown are actives, neighbours in structure and some others; about 1.6% of the full set was active somewhere.
SMILES,KCNQ2 inh,KCNQ2 enhance,Kir21 conf inh,HEK293 Tl flux,others
Cc1nn(C)c(C(=O)NC(=S)Nc2ccc([N+](=O)[O-])cc2)c1Cl,i,8.4*,i,132%*,CHO-K1 Tl ctr=-19;KCNQ1 sel pot=-9;KCNQ2 pot confirm=0.7*;Kir2-1 sel=-28;KCNQ2 W236L pot=i
CCNC(=S)N1CCc2ccccc2C1,i,0.35,.,.,
O=C(NC(=S)NCCO)c1sc2ccccc2c1Cl,i,.,.,.,
COc1cccc(/C(=N/O)C2CC2c2ccc(Cl)cc2)c1 (stereo not drawn),i,6.7*,i,i,CHO-K1 Tl ctr=33*;KCNQ1 sel pot=-4;KCNQ2 pot confirm=8.1*;Kir2-1 sel=-33;KCNQ2 W236L pot=i
CN1CCN(C(=O)c2ccc(CNS(=O)(=O)c3ccc(F)c(Cl)c3)cc2)CC1,i,0.08,.,.,
CCC(C(=O)OCC(=O)N(C)c1c(N)n(Cc2ccccc2)c(=O)[nH]c1=O)c1ccccc1 (stereo not drawn),i,.,.,.,
Cc1cccc(/C(N)=N/OC(=O)Cc2ccccc2)c1,i,3,.,.,
CCOc1nc(C)cc(C)c1S(=O)(=O)c1cccc(Cl)c1,i,.,61%*,i,
O=C(NC(=S)Nc1cccnc1)c1ccccc1,i,0.03,.,.,
Cc1ccc(Nc2nc(NCCO)c3ccccc3n2)cc1C,i,.,28%*,i,
COc1ccc2oc(C(=O)N3CCCc4ccccc43)c(C)c2c1,i,.,.,.,
NC(=O)C1=C[C@H](c2ccc(Br)cc2)C[C@H](OCc2ccc(CO)cc2)O1,i,0.05,45%*,i,
Oc1c(Cl)cc(Cl)cc1Sc1cc(Cl)cc(Cl)c1O,i,45*,i,375%*,CHO-K1 Tl ctr=47*;KCNQ1 sel pot=-3;KCNQ2 pot confirm=223*;Kir2-1 sel=-30;KCNQ2 W236L pot=i
CCn1c2ccccc2c2cc(Nc3cc(C)nc4ncnn34)ccc21,i,0.69,67%*,i,
N#CC1(NC(=O)COc2ccc3ccc(=O)oc3c2)CCCCC1,i,.,.,.,
COc1ccc(CN2CCNC(=O)C2CC(=O)NCCCC2CCCC2)c(C)c1C (stereo not drawn),i,1.7,.,.,
COc1ccc(C2(C(=O)NCCc3ccccc3)CCCC2)cc1,i,.,.,.,
O=C(NCc1ccc(F)cc1)Nc1cccc(Cl)c1,i,5.8*,i,i,CHO-K1 Tl ctr=87*;KCNQ1 sel pot=54*;KCNQ2 pot confirm=13*;Kir2-1 sel=-36;KCNQ2 W236L pot=i
O=C(Cc1c[nH]c2ccccc12)NCc1ccccc1F,i,0.66,.,.,
O=[N+]([O-])c1ccccc1NC1CCN(Cc2ccccc2)CC1,i,0.74,33%*,i,
CCOC(=O)CC1C(=O)NCCN1C(=O)c1ccc(Cl)c(Cl)c1 (stereo not drawn),i,.,.,.,
CC1CCc2c(sc(NC(=O)c3ccccc3C(=O)O)c2C#N)C1 (stereo not drawn),i,3.9,.,.,
CCOC(=O)CCSc1nc(C(C)(C)C)cc(C(F)(F)F)c1C#N,i,.,.,.,
O=C(Nc1ccccc1N1CCOCC1)c1cc2ccccc2o1,i,.,.,.,
CCc1nnc(NS(=O)(=O)c2ccc(N=Cc3c(C)[nH]n(-c4ccc(Cl)cc4)c3=O)cc2)s1,i,2.1,.,.,
SMILES,KCNQ2 inh,KCNQ2 enhance,Kir21 conf inh,HEK293 Tl flux,others
O=c1c2ccccc2nc(-c2ccc(Cl)cc2Cl)n1O,i,0.93,.,.,
CCOC(=O)CSC1=C(C#N)C(c2ccc(F)cc2)C(C(C)=O)=C(C)N1 (stereo not drawn),i,8.1*,i,i,CHO-K1 Tl ctr=14*;KCNQ1 sel pot=-20;KCNQ2 pot confirm=4.6*;Kir2-1 sel=-44;KCNQ2 W236L pot=i
CCCCn1nnc(NC(=O)CC23CC4CC(CC(C4)C2)C3)n1,i,20*,i,i,CHO-K1 Tl ctr=10*;KCNQ1 sel pot=-24;KCNQ2 pot confirm=59*;Kir2-1 sel=-34;KCNQ2 W236L pot=i
Cc1ccc(CNCC(O)(c2ccccc2)c2ccccc2)cc1,i,.,42%*,i,
Cc1cc(C)c(C)c(S(=O)(=O)NCc2ccc(C(=O)NCC3CCCO3)cc2)c1C (stereo not drawn),i,1.9,.,.,
CN(CC(=O)Nc1ccccc1Sc1ccccc1)Cc1nc2ccccc2c(=O)[nH]1,i,.,.,.,
Nc1ccc(CN2CCOCC2)cc1,i,.,.,.,
CC(=O)Nc1cccc(NC(=O)CSc2nnc3ccc(-c4ccncc4)nn23)c1,i,.,.,.,
CCN(CC)S(=O)(=O)c1ccc(C(=O)NC(=S)N(CCO)Cc2ccccc2)cc1,i,1.4,.,.,
O=C(O)c1cccc(N2C(=O)C3C4C=CC(C4=C(c4ccccc4)c4ccccc4)C3C2=O)c1 (stereo not drawn),i,.,.,.,
CCOC(=O)c1c(-c2ccc(Cl)cc2)csc1NC(=O)CNCc1ccco1,i,.,.,.,
Oc1ccccc1OCc1nc2ccccc2s1,i,.,.,.,
CSc1ncc(OCc2ccccc2)c(=O)[nH]1,i,0.04,.,.,
O=C(COc1ccc(S(=O)(=O)Nc2ccccc2)cc1)NCc1ccncc1,i,.,.,.,
Cc1ccc(-c2csc(NC(=S)NC(=O)c3cccs3)n2)cc1,i,3.8,.,.,
CCc1nnc(NS(=O)(=O)c2ccc(NCc3cc(Cl)cc(Cl)c3O)cc2)s1,i,.,.,.,
CCOc1ccccc1C(=O)Oc1cc(C)[nH]c(=O)c1[N+](=O)[O-],i,1.2,.,.,
S=c1[nH]nc(-c2cccs2)n1/N=C/c1cn(-c2ccccc2)nc1-c1cccs1,i,6.9*,i,i,CHO-K1 Tl ctr=-1;KCNQ1 sel pot=80*;KCNQ2 pot confirm=-3;Kir2-1 sel=-34;KCNQ2 W236L pot=i
O=C(CN1CCCCCC1)Nc1ccccc1[N+](=O)[O-],i,.,.,.,
COc1cc(/C=C/c2ccc3cccc(O)c3n2)cc(OC)c1OC,i,5.3*,i,i,CHO-K1 Tl ctr=8.5*;KCNQ1 sel pot=0.7*;KCNQ2 pot confirm=-11;Kir2-1 sel=-25
CCn1nc(C)cc1C(=O)N1CCCC(C(=O)c2ccccc2SC)C1 (stereo not drawn),i,2,.,.,
O=C(NCC1OCCc2ccccc21)c1cc(COc2c(F)cccc2F)on1 (stereo not drawn),i,.,.,.,
Cc1ccc(-n2cccc2C(=O)NS(=O)(=O)c2ccc(C)cc2)cc1,i,0.75,.,.,
CCCN1CCC2(CC1)NC(C(=O)O)Cc1c2[nH]c2ccccc12 (stereo not drawn),i,.,.,.,
Cc1cccc(Nc2nc(N)nc(CN3CCN(c4ccc(F)cc4)CC3)n2)c1,i,6.9*,i,i,CHO-K1 Tl ctr=44*;KCNQ1 sel pot=-7;KCNQ2 pot confirm=-8;Kir2-1 sel=-40;KCNQ2 W236L pot=i
NCCNC[C@@H]1COC2(CCCCCCCCCCC2)O1,i,.,.,.,
COc1ccc(-n2c(C)cc(/C=C3\SC(=S)NC3=O)c2C)cc1,i,.,.,.,
Cc1ccc(CSc2nnc([C@@H]3CCCN3C(=O)OC(C)(C)C)o2)cc1,i,.,50%*,66%*,
